{
  "source": "paper PMC8384837",
  "about": "“Expanding the binding specificity for RNA recognition by a PUF domain”",
  "test_in_all_cases": "yeast three-hybrid, YBZ-1, SC-Leu-His + 0.5 mM 3-AT, 4 days",
  "settings_in_all_cases": "tags: N-Gal4 AD-HA kept; label: inside an RPR1-promoter hybrid RNA with tandem MS2 sites; ssRNA",
  "key": {"PUM1 PUF domain R3-EWV": {"target": "PUM1 PUF domain R3-EWV (Homo sapiens, UniProt Q14671 828-1176, C935E;R936W;Q939V)", "summary_of_the_method": "(§1)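 The interaction score is the log change in how often each variant appears, from input to selection. Frequencies came from PCR-amplified, Illumina-sequenced repeat regions of Pumilio-1 PUF domain libraries grown in strain YBZ-1 (LexA–MS2 coat fusion, HIS3 reporter) alongside matching RNA elements. Input plates were SC-Leu and selection plates were SC-Leu-His + 0.5 mM 3-AT, each for four days, and the log2 calculation used a pseudocount of 1 where a variant was absent.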"}, "PUM1 PUF domain R3-YCG": {"target": "PUM1 PUF domain R3-YCG (Homo sapiens, UniProt Q14671 828-1176, C935Y;R936C;Q939G)", "summary_of_the_method": "as §1"}, "PUM1 PUF domain R3-GWP": {"target": "PUM1 PUF domain R3-GWP (Homo sapiens, UniProt Q14671 828-1176, C935G;R936W;Q939P)", "summary_of_the_method": "as §1"}, "PUM1 PUF domain R1-QRR": {"target": "PUM1 PUF domain R1-QRR (Homo sapiens, UniProt Q14671 828-1176, S863Q;Q867R)", "summary_of_the_method": "as §1"}, "PUM1 PUF domain R1-VKR": {"target": "PUM1 PUF domain R1-VKR (Homo sapiens, UniProt Q14671 828-1176, S863V;R864K;Q867R)", "summary_of_the_method": "as §1"}, "PUM1 PUF domain R1-RKV": {"target": "PUM1 PUF domain R1-RKV (Homo sapiens, UniProt Q14671 828-1176, S863R;R864K;Q867V)", "summary_of_the_method": "as §1"}, "PUM1 PUF domain R3-ARI": {"target": "PUM1 PUF domain R3-ARI (Homo sapiens, UniProt Q14671 828-1176, C935A;Q939I)", "summary_of_the_method": "as §1"}, "PUM1 PUF domain R1-QIR": {"target": "PUM1 PUF domain R1-QIR (Homo sapiens, UniProt Q14671 828-1176, S863Q;R864I;Q867R)", "summary_of_the_method": "as §1"}, "PUM1 PUF domain R6-TWG": {"target": "T1, PUM1 PUF domain R6-TWG (Homo sapiens, UniProt Q14671 828-1176, N1043T;Y1044W;Q1047G)", "T1 sequence": "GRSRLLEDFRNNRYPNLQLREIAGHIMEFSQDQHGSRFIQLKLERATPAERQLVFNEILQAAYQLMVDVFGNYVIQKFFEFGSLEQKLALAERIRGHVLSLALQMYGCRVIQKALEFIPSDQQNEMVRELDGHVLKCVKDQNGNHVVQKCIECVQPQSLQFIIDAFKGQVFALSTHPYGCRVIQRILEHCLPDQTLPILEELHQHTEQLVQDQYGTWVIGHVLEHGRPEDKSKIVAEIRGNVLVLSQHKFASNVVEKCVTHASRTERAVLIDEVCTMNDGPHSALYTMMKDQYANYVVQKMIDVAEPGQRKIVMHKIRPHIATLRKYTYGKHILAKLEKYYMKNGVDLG", "summary_of_the_method": "as §1"}, "PUM1 PUF domain R8-RWF": {"target": "PUM1 PUF domain R8-RWF (Homo sapiens, UniProt Q14671 828-1176, N1122R;Y1123W;Q1126F)", "summary_of_the_method": "as §1"}},
  "data": [
    {"sequence": "GGCUAGAACUAGUGGAUCCCCCGGCGCCCGGCGGCUCGAGCCCGGGUAAGUGUAAGUAGUCUGCAUGCCGCCGGGCGCCAUGCCUGCAGGUCGACUCUAGAAAACAUG", "values": [
      {"measurement": "binding signal", "setting": "PUM1 PUF domain R3-EWV", "result": "2.9 log2 enrichment (interaction score)"},
      {"measurement": "binding signal", "setting": "PUM1 PUF domain R3-YCG", "result": "4.58 log2 enrichment (interaction score)"},
      {"measurement": "binding signal", "setting": "PUM1 PUF domain R3-GWP", "result": "5.41 log2 enrichment (interaction score)"}
    ]},
    {"sequence": "GGCUAGAACUAGUGGAUCCCCCGGCGCCCGGCGGCUCGAGCCCGGGUAAGUGUAAAUUGUCUGCAUGCCGCCGGGCGCCAUGCCUGCAGGUCGACUCUAGAAAACAUG", "values": [
      {"measurement": "binding signal", "setting": "PUM1 PUF domain R1-QRR", "result": "1.96 log2 enrichment (interaction score)"},
      {"measurement": "binding signal", "setting": "PUM1 PUF domain R1-VKR", "result": "1.61 log2 enrichment (interaction score)"},
      {"measurement": "binding signal", "setting": "PUM1 PUF domain R1-RKV", "result": "3.41 log2 enrichment (interaction score)"}
    ]},
    {"sequence": "GGCUAGAACUAGUGGAUCCCCCGGCGCCCGGCGGCUCGAGCCCGGGUAAGUGUAAAUGGUCUGCAUGCCGCCGGGCGCCAUGCCUGCAGGUCGACUCUAGAAAACAUG", "values": [
      {"measurement": "binding signal", "setting": "PUM1 PUF domain R1-VKR", "result": "0.84 log2 enrichment (interaction score)"},
      {"measurement": "binding signal", "setting": "PUM1 PUF domain R1-RKV", "result": "0.48 log2 enrichment (interaction score)"}
    ]},
    {"sequence": "GGCUAGAACUAGUGGAUCCCCCGGCGCCCGGCGGCUCGAGCCCGGGUAAGUGUAAUUAGUCUGCAUGCCGCCGGGCGCCAUGCCUGCAGGUCGACUCUAGAAAACAUG", "values": [
      {"measurement": "binding signal", "setting": "PUM1 PUF domain R3-EWV", "result": "2.82 log2 enrichment (interaction score)"},
      {"measurement": "binding signal", "setting": "PUM1 PUF domain R3-GWP", "result": "4.22 log2 enrichment (interaction score)"},
      {"measurement": "binding signal", "setting": "PUM1 PUF domain R3-ARI", "result": "2.15 log2 enrichment (interaction score)"}
    ]},
    {"sequence": "GGCUAGAACUAGUGGAUCCCCCGGCGCCCGGCGGCUCGAGCCCGGGUAAGUGUAAAUCGUCUGCAUGCCGCCGGGCGCCAUGCCUGCAGGUCGACUCUAGAAAACAUG", "values": [
      {"measurement": "binding signal", "setting": "PUM1 PUF domain R1-QRR", "result": "5.33 log2 enrichment (interaction score)"},
      {"measurement": "binding signal", "setting": "PUM1 PUF domain R1-VKR", "result": "3.48 log2 enrichment (interaction score)"},
      {"measurement": "binding signal", "setting": "PUM1 PUF domain R1-QIR", "result": "3.53 log2 enrichment (interaction score)"}
    ]},
    {"sequence": "GGCUAGAACUAGUGGAUCCCCCGGCGCCCGGCGGCUCGAGCCCGGGUAAGUGUAAAUAGUCUGCAUGCCGCCGGGCGCCAUGCCUGCAGGUCGACUCUAGAAAACAUG", "values": [
      {"measurement": "binding signal", "setting": "PUM1 PUF domain R3-GWP", "result": "6.69 log2 enrichment (interaction score)"},
      {"measurement": "binding signal", "setting": "PUM1 PUF domain R3-ARI", "result": "4.45 log2 enrichment (interaction score)"},
      {"measurement": "binding signal", "setting": "PUM1 PUF domain R6-TWG", "result": "3.96 log2 enrichment (interaction score)"}
    ]},
    {"sequence": "GGCUAGAACUAGUGGAUCCCCCGGCGCCCGGCGGCUCGAGCCCGGGUAAGCGUAAAUAGUCUGCAUGCCGCCGGGCGCCAUGCCUGCAGGUCGACUCUAGAAAACAUG", "values": [
      {"measurement": "binding signal", "setting": "PUM1 PUF domain R8-RWF", "result": "5.22 log2 enrichment (interaction score)"}
    ]}
  ]
}
